In the library only some 3.5% were active in any assay of this set; here they are far more common.
TEAD-YAP block – TEAD-YAP interaction inhibition. HEK-TIYL cells, TEAD-Gal4/YAP UAS-luciferase luminescence. AID 1259422. 640,000 compounds, 1.4% hits. inhibition, % at 9.12 µM; in the data active = inhibition above about 32%
GPR151 activ – human GPR151 activation | PathHunter beta-arrestin GPR151 cells, luminescence | 650,000 compounds, 1% hits | activation, % at 11.2 µM; in the data active = activation above about 4.9%
Target sequence (Q8TDV0 whole entry, looked up): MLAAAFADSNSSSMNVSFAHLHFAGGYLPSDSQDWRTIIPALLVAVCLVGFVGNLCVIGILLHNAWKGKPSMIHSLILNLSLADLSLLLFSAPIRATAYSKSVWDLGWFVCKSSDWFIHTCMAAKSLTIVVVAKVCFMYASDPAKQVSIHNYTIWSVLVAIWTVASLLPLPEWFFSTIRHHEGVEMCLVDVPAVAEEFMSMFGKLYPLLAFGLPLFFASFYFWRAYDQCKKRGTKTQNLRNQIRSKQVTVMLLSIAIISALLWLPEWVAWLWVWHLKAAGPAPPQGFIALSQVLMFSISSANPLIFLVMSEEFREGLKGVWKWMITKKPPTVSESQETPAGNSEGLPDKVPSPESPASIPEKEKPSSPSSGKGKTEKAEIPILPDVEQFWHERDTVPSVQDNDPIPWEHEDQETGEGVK
MITF inh – blocks human microphthalmia-associated transcription factor; O75030; inhibition, % at 2.6 µM; AID 1259374; 650,000 compounds, 0.91% hits; AlphaScreen MITF homodimerization, bead proximity signal; in the data active = inhibition above about 50%
FBW7 act – human FBW7 E3 ligase activation, primary screen | Q969H0 | AlphaScreen FBW7–phospho-cyclin E peptide binding, activator screen | normalized activity (activation), % at 26.1 µM | 650,000 compounds, 0.13% hits | AID 1259310; in the data active = normalized activity above about 1.9%;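 also: purified mutant Fbw7 with reduced substrate affinity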
GPR151 conf act – human GPR151 activation, confirmation screen; shares compounds with GPR151 activ; GPR151 PathHunter beta-arrestin cells, luminescence, 90 min; % of EA-reagent control over plate median; activation, % at 11.2 µM; 6,700 tested, under 10 active;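 active = mean percent activation across replicates above the confirmation screen cutoff of 4.91%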
GPR119 ag – activates human GPR119 in a GPR151 counter-screen; activation, % at 11.2 µM; GPR119 PathHunter beta-arrestin cells, luminescence, 90 min; 0 = compound-well median, 100 = enzyme-acceptor control; shares compounds with GPR151 activ; 6,700 compounds, 0.3% hits;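 active = mean percent activation in the counterscreen above 29.09%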;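 also: counterscreen on off-target GPR119 to flag nonselective hits from the GPR151 activator screen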
A number is an active result; - = inactive; . = no result shown.

SMILES | TEAD-YAP block | GPR151 activ | MITF inh | FBW7 act | GPR151 conf act | GPR119 ag
O=C(Nc1c2c(nn1-c1ccc(F)cc1)CS(=O)(=O)C2)C1(c2ccc(Cl)cc2)CCCC1 | - | 5.1 | - | - | - | -
CCOC(=O)C1CCCCN1Cc1cc(C)c(OC)cc1C (stereo unspecified) | - | 4.9 | - | - | - | -
COc1ccccc1NS(=O)(=O)c1ccc2nc(CCl)[nH]c2c1 | - | 7.0 | - | - | - | -
CCC(C)NC(=O)/C=C/c1ccccc1OC (stereo unspecified) | - | - | - | - | . | .
COCC1CCCCN1Cc1c(C(=O)N2CCCN(C)CC2)nc2sccn12 (stereo unspecified) | - | 15 | - | - | - | -
CCCNS(=O)(=O)c1ccc(F)c(C(=O)Nc2cc(Cl)ccc2OC)c1 | - | 5.8 | - | - | - | -
CCn1nc(C)c(CNCc2c(C(=O)N3CCCCCC3)nc3cc(C)ccn23)c1C | - | - | - | - | . | .
CCN1CCN(S(=O)(=O)c2ccc3c(c2)SCC(=O)N3)CC1 | - | - | - | - | . | .
O=C(Cn1cc(/C=N/N2C(=O)c3ccccc3C2=O)c2ccccc21)Nc1ccc(F)cc1 | - | 5.6 | - | - | - | -
CCOc1ccc(-n2c(C)nc3cc(C(=O)NCc4ccc(C)cc4)ccc32)cc1 | - | 5.3 | - | - | - | -
COCCNS(=O)(=O)c1ccc(OC)c(I)c1 | - | 9.4 | - | - | - | -
O=C(NCC1CCCO1)C(=O)Nc1c(F)cc(F)cc1Br (stereo unspecified) | - | - | - | - | . | .
Cc1ccccc1NC(=O)C(C)n1ncn2cccc2c1=O (stereo unspecified) | - | - | - | - | . | .
Cc1ccc(S(=O)(=O)N2c3ccccc3CC2C)cc1 (stereo unspecified) | - | - | - | - | . | .
CCCOc1ccc(Cc2nc3cc(C)c(C)cc3[nH]c2=O)cc1 | - | - | - | - | . | .
Cc1nc2cc(C(=O)N3CCCC(N4CCOCC4)C3)ccc2n1-c1ccccc1 (stereo unspecified) | - | 10.9 | - | - | - | -
CC(C)c1ccc(NC(=O)c2ccc([N+](=O)[O-])cc2)cc1 | - | - | - | - | . | .
Cc1nc2sccn2c1-c1csc(Nc2ccccc2)n1 | - | - | - | - | . | .
CC(=O)N1CCN(Cc2ccc(Br)s2)CC1 | - | - | - | - | . | .
Cc1noc(C)c1S(=O)(=O)N(C)CC(=O)NC1CCCC1 | - | - | - | - | . | .
C/C(=C\c1ccccc1)C(=O)NCCc1ccccc1 | - | 14.6 | - | - | - | -
O=C(O)/C=C/C(=O)N1CCN(S(=O)(=O)c2cccc([N+](=O)[O-])c2)CC1 | - | - | - | - | . | .
O=C(Cc1ccc(F)cc1)Nc1ccc(-n2ncc3ccc(-c4nn[nH]n4)cc32)cc1 | - | 5.0 | - | - | - | -
Cc1ccc(C)c(OCC(=O)O/N=C(\N)c2ccc(I)cc2)c1 | - | 5.5 | - | - | - | -
CN(C)/C=C/c1c(Br)cncc1[N+](=O)[O-] | - | - | - | - | . | .
SMILES | TEAD-YAP block | GPR151 activ | MITF inh | FBW7 act | GPR151 conf act | GPR119 ag
CCN(CC)CCCNC(=O)c1sc2ncn(CC(=O)Nc3cccc(C(F)(F)F)c3)c(=O)c2c1C | - | - | - | - | . | .
CCOC(=O)c1sc2nc(SCC(=O)c3ccc(Cl)cc3)n(Cc3cccs3)c(=O)c2c1C | - | 5.1 | - | - | - | -
CC(=O)Cn1c(=O)c2c(nc3n(-c4ccccc4)c(C)c(C)n23)n(C)c1=O | - | 11.1 | - | - | - | -
CN(CC(=O)NCc1cccnc1)c1nnc(N2CCCC2=O)s1 | - | 5.2 | - | - | - | -
CC(=O)NCCC(CN1CCOCC1)([N+](=O)[O-])[N+](=O)[O-] | - | - | - | - | . | .
Cc1ccc(-c2ncnn2-c2sc3c(c2C#N)CCCCC3)cc1 | - | - | - | - | . | .
COc1cccc(NC(=O)c2cc(=O)c3ccccc3o2)c1 | - | 4.9 | - | - | - | -
COc1ccc(CN2CCN(Cc3cnc(-c4ccccc4)s3)CC2CCO)cc1C (stereo unspecified) | - | 6.7 | - | - | - | -
CCN1CNC(=S)N(c2ccc(C)cc2)C1 | - | - | - | - | . | .
O=C(Nc1sc2c(c1C(=O)O)CCCC2)c1ccc(Br)cc1 | - | - | - | - | . | .

Screening results: PubChem BioAssay, The Scripps Research Institute Molecular Screening Center
